Results on 95 compounds are retold here after PubChem BioAssay AID463173 (ICCB-Longwood Screening Facility, Harvard Medical School, 2010).

Among all 52,000 compounds or so, about 4,300 (8.3%) were called active. Many of the other results were omitted from the sample, so actives are more common in it than they were. Values without a mark were called inactive. Rule as the data show it: active = survival mostly below about 52% (no sharp cut-off); inactive = mostly above about 56%.

The test system of the assay is DeltatarO mutant. The assay is described as follows: S. aureus survival, RN4220 and DeltatarO strains – OD600, teichoic acid synthesis inhibitors, primary screen (AID 463173). As to conditions: S. aureus RN4220 wild type/DeltatarO growth, OD600, 18 h, active compounds read low, screened at 18.75 µg/mL (by protocol).
In the case of `CC(C(=O)O)N1CCCC1` (stereo not given), the survival is 94%.
The value for `O=C1c2ccccc2-c2nc3ccccc3c(=O)n21` was 106%; that for `COc1ccc(C2CC(=O)Nc3c2c(=O)[nH]c2nc4ccccc4n32)cc1OC` (stereo not given) was 133%.
In the case of `CCC1CN(S(=O)(=O)c2cc(-c3cc(C)no3)ccc2OC)c2cc(C)ccc2O1` (stereo not given) it was 109%.
With `COc1ccc(Cl)cc1C(=O)NCc1nc(-c2cccc(C)c2)no1`, the survival is 48%.
The value for `CCCCN(C)C(=O)CSc1nc2ccccc2nc1Cc1ccc(C)cc1` was 32% (active); that for `CCC(c1nnnn1Cc1ccccc1)N1CCN(c2cccc(Cl)c2)CC1` (stereo not given) was 89%.
The value for `CCOc1ccc(NC(=O)COc2ccc(S(=O)(=O)NC3CCCCC3)cc2)cc1` was 62%; that for `CCc1ccc(NC(=O)Cn2nnc(C(=O)Nc3ccc(F)cc3)c2N)cc1` was 99%.
The value for `COc1ccccc1CCNC(=O)c1cccn1-c1nnc(N2CCCC2)s1` was 93%.
In the case of `Clc1ccc(-c2nnn3c2nc(NC2CCCCC2)c2ccccc23)cc1`, the survival is 17% (active).
In the case of `CC1CCN(CC(=O)N2CCCc3c2c(=O)oc2ccc(OCc4ccccc4)cc32)CC1` it was 98%.
Turning to `CCC1CCCCN1C(=O)CSc1n[nH]c(-c2ccccc2Cl)n1` (stereo not given), the survival was 102%.
As for `CC(C)(C)c1ccc(NC(=O)CSc2nnc3scc(-c4ccccc4)n23)cc1`, the survival was 41% (active).
`O=C(NCCn1cc(SCc2ccc(F)cc2)c2ccccc21)c1cccs1`: the survival is 50%.
Take `O=C(C1CC1)N1c2ccccc2Sc2ccccc21`: the survival is 73%.
In the case of `Cc1ccccc1-c1noc(CCC(=O)Nc2cccc(C)c2C)n1` it was 88%; in that of `Cc1oc(-c2cccc(Cl)c2)nc1CSc1nnc(C)n2c1cc1occc12`, 79%; in that of `Cc1ccc(NC(=O)Cc2coc3ccc(C(C)C)cc23)c(C)c1`, 88%.
Consider `CCc1cc(C(=O)Nc2cnn(Cc3ccc(F)cc3)c2)no1`, for which the survival is 50%.
The value for `CCN(CC)S(=O)(=O)c1ccc2c(c1)c(=O)c(C(=O)NCc1ccccc1OC)cn2C` was 71%; that for `CCCOC1(C(F)(F)F)NC(=O)N(c2ccc(Cl)cc2)C1=O` (stereo not given) was 66%; that for `COc1ccc(-c2csc(=Nc3ccccc3)n2CCO)cc1F` was 58%.
The value for `O=C(Nc1ccccc1C(=O)OCc1cc(=O)n2c3c(sc2n1)CCCC3)c1ccc(Cl)cc1` was 0% (active); that for `Cn1ccnc1SCC(=O)Nc1cc(Cl)ccc1Cl` was 68%.
Take `Cc1cccc(Cn2cc(C(=O)Nc3cc(F)ccc3F)ccc2=O)c1`: the survival was 74%.
On to `CCn1c(=O)c2cc(C(=O)NCCc3cc(OC)ccc3OC)sc2c2ccccc21`, for which the survival was 34% (active).
For the compound `CCc1ccccc1NC(=O)N1CCN(c2cc(-c3noc(C)n3)ccc2C)CC1`, the survival was 134%.
As for `O=C(Nc1ccc(O)c(-c2nc3ccccc3o2)c1)c1ccc(-c2cccc(Cl)c2)o1`, the survival is 49%.
In the case of `Cc1cccc(N2CCN(c3ncnc4c3nc3n4CCCCC3)CC2C)c1` (stereo not given) it was 101%; in that of `CCOC(=O)c1cc(-c2ccc(OC)c(S(=O)(=O)NC3CCCCC3)c2)on1`, 89%.
The value for `Cn1c(=O)n(C)c2cc(NS(=O)(=O)c3ccc(Br)cc3)c(NCc3ccccc3)cc21` was 57%; that for `COc1cccc(NC(=O)Cn2c(=O)n(-c3cccc(OC)c3)c(=O)c3c4c(sc32)CCCC4)c1` was 107%.
Take `COc1ccc(-c2noc(-c3ccc(NC(C)c4ccccc4)c([N+](=O)[O-])c3)n2)cc1OC` (stereo not given): the survival is 65%.
In the case of `CC(=O)N1CCc2cc(Br)cc(S(=O)(=O)N3CCN(c4cccc(C)c4)C(C)C3)c21` (stereo not given), the survival is 74%.
In the case of `CCn1ccc2c(OCC(=O)Nc3ccccc3C(F)(F)F)cccc2c1=O` it was 85%; in that of `COc1ccc(C2=C(Nc3ccc(Br)c(C)c3)c3ccccc3C2=O)cc1`, 0% (active).
In the case of `Cc1oc2ccc(O)c(CN3CCN(Cc4ccccc4)CC3)c2c1C(=O)Nc1ccccc1` it was 68%; in that of `COC(=O)c1ccc2c(=O)n(CCCCCC(=O)NCCc3ccc(Cl)cc3)c(=O)[nH]c2c1`, 52% (active).
Take `Cc1ccccc1C(=O)Nc1sc2c(c1C(=O)N1CCCCC1)CCC(C)C2` (stereo not given): the survival was 49%.
Consider `COCCCN1C(=O)c2[nH]nc(-c3cc(C)ccc3O)c2C1c1ccc(F)cc1` (stereo not given), for which the survival is 66%.
On to `COC(=O)CSc1nnc2n(-c3ccccc3)c(=O)c3c4c(sc3n12)COC(C(C)C)C4` (stereo not given), for which the survival was 123%.
`CCCC(O)c1nc2ccccc2n1CCCCOc1ccc(OC)cc1` (stereo not given): the survival is 52%.
The value for `CC1(C)Oc2ccc(C(=O)N/N=C/c3cccs3)cc2NC1=O` was 58%.
The value for `CCN(Cc1ccccc1)c1ncnc2c1nnn2C` was 57%; that for `CCCN1C(=O)C(Cc2nc3ccccc3c(=O)n2CC)c2cc(Br)ccc21` (stereo not given) was 34% (active).
In the case of `CC(C)(C)c1ccc(C(=O)Nc2ccccc2C(=O)OCc2cc(=O)n3ccsc3n2)cc1` it was 73%; in that of `Cc1ccc2nc(CSc3nnc(NC(=O)CC(C)C)s3)cc(=O)n2c1`, 76%; in that of `[O-][n+]1onc2c1CCC1N(O)C(c3ccccc3)CC21O` (stereo not given), 80%.
As for `Cc1cccc(NC(=O)CSc2nc(C)cc(C)c2C(=O)Nc2ccc(Cl)cc2)c1`, the survival is 44%.
Regarding `Cc1cccc(OCCCn2c(CCNC(=O)C3CCCCC3)nc3ccccc32)c1`, the survival is 37%.
With `CCn1c2ccccc2c2cc(CN3CCN(Cc4ccc(OC)c(OC)c4)CC3)ccc21`, the survival is 17% (active).
As to `CCCCN(CC)C(=O)Cn1c(=O)n(-c2ccc(OCC)cc2)c(=O)c2c3c(sc21)CCC3`, the survival is 78%.
The value for `Cn1c(=O)c2c(nc(NCc3ccccc3)n2Cc2ccccc2Cl)n(C)c1=O` was 58%.
Take `O=C(Cc1ccc(F)cc1)N1CCC(c2nc3c(nnn3Cc3ccc(F)cc3)c(=O)[nH]2)CC1`: the survival is 66%.
The value for `Cc1cc(C)c(NC(=O)CCN2C(=O)c3ccccc3Sc3ncccc32)c(C)c1` was 106%; that for `Cc1nc(CC(=O)Nc2cc(Cl)ccc2C)cs1` was 45% (active); that for `CCC(C)NC(=O)c1ccc(Cn2c(=O)c3cccn3c3cccnc32)cc1` (stereo not given) was 116%.
For the compound `COc1ccc(OCC(=O)Nc2cc(-c3nc4ccccc4s3)ccc2C)cc1`, the survival was 45% (active).
Take `COc1ccccc1CNC(=O)c1cc2c(s1)-c1ccc(Cl)cc1SC2`: the survival was 79%.
For `CCOC(=O)c1cc(-c2ccccc2)n(CC(=O)NC(C)c2ccccc2)c1C` (stereo not given), the survival was 91%.
`CCCCCn1c(=O)[nH]c2cc(C(=O)N3CCN(c4cccc(OC)c4)CC3)ccc2c1=O`: the survival was 55% (active).
In the case of `O=S(=O)(NCCc1csc2nc(-c3ccc(Cl)cc3)nn12)c1cccs1` it was 84%; in that of `CCCCn1c(SCC(=O)c2ccccc2)nc2sc3c(c2c1=O)CCCC3`, 44% (active); in that of `Cc1ccc(NC(=O)c2oc3ccccc3c2NC(=O)C23CC4CC(CC(C4)C2)C3)cc1`, 75%.
In the case of `Cc1cc(C)c2oc(-c3cccc(NC(=O)c4ccc(Br)o4)c3)nc2c1` it was 34% (active); in that of `O=C(O)c1ccccc1C(=O)N1CCC(C(=O)c2ccccc2)CC1`, 104%.
The value for `COc1ccc(NC(=O)C(NC(=O)Cc2cccs2)c2ccc(OC)cc2)cc1` (stereo not given) was 137%; that for `O=C(CSc1nnc2scc(-c3ccc(Cl)cc3)n12)Nc1cccc(C(F)(F)F)c1` was 58%.
Turning to `CCn1c(NC(C)=O)nc2ccccc21`, the survival is 85%.
For `O=C(NC(=O)c1ccc(F)cc1)Nc1ccc(-c2cc(C(F)(F)F)nn2-c2ccccc2)cc1`, the survival is 61%.
As to `CC(C)COc1ccc(-c2nnn(CC(=O)N3C(C)CCCC3C)n2)cc1` (stereo not given), the survival is 69% (active).
In the case of `CCOc1ccc(-c2c(C)nn3c(-c4ccccc4)c(C(=O)NCCOC)cnc23)cc1OCC` it was -5% (active).
The value for `Cc1n[nH]c(C)c1S(=O)(=O)N(CC(=O)Nc1ccc(C(F)(F)F)cc1)c1ccc(C(C)C)cc1` was 46% (active); that for `COc1ccc(-c2ccc(CCC(=O)O)n2-c2ccccc2C(F)(F)F)cc1` was 116%; that for `CCOc1ccc(NS(=O)(=O)c2ccc3[nH]cc(C(=O)NCC4CCCO4)c(=O)c3c2)cc1` (stereo not given) was 87%.
Regarding `O=C(NCCCN1CCN(c2ccc(F)cc2)CC1)c1cnn(-c2ccc(F)cc2)c1-n1cccc1`, the survival is 70%.
The value for `CCOc1ccc(NC(=O)C(NS(=O)(=O)c2ccc3c(c2)CCN3C(C)=O)C(C)C)cc1` (stereo not given) was 124%.
The value for `Oc1c(Br)cc(Br)cc1-c1nc2ccccc2s1` was 126%; that for `CCc1ccccc1NC(=O)C1CCC(CNS(=O)(=O)c2ccc3c(c2)CC(C)N3C(C)=O)CC1` (stereo not given) was 91%.
In the case of `N#CC1=C2SCN(C3CCCCC3)CN2C(=O)CC1c1ccc(Cl)cc1` (stereo not given) it was 91%.
Consider `COc1cc(NC(=O)c2nc3cc(C)c(C)cc3n(C)c2=O)cc(OC)c1OC`, for which the survival is 94%.
Consider `O=C(NCC(c1ccccc1)c1ccccc1)c1nn(-c2ccccc2F)nc1CO`, for which the survival is 104%.
In the case of `CC(C)c1ccc2occ(CC(=O)Nc3ccccc3Cl)c2c1` it was 85%; in that of `CCc1nc2ccc(C(=O)NCc3ccc(N(C)C)cc3)cc2nc1CC`, 99%.
In the case of `Cc1ccccc1Cn1nnc2c(=O)[nH]c(C3CCN(C(=O)c4ccccc4Cl)CC3)nc21` it was 17% (active); in that of `CCOc1ccc(-n2c(CCC(=O)O)ccc2-c2ccc(Br)cc2)cc1`, 48% (active).
The value for `CCOC(=O)c1cnc(SCC)[nH]c1=O` was 41% (active); that for `CCc1cccc(NC(=O)Cn2c(=O)n(CC3CCC(C(=O)NC)CC3)c(=O)c3sccc32)c1` (stereo not given) was 83%; that for `CNC(=O)C1CCC(Cn2c(=O)c3sccc3n(CC(=O)Nc3ccccc3)c2=O)CC1` (stereo not given) was 75%.
As for `CC(CCc1ccccc1)NC(=O)CSc1n[nH]c(-c2ccccc2)n1` (stereo not given), the survival was 94%.
Take `O=C(O)CC1c2ccccc2CCN1C(=O)Nc1cc(Cl)ccc1Cl` (stereo not given): the survival is 94%.
The value for `CCOC(=O)c1[nH]c2c(c1Cc1ccccc1)C(=O)CC(c1ccccc1)C2` (stereo not given) was 64%; that for `Cc1ccc(C)n1-c1nnc(N2CCC(C(=O)Nc3ccccc3Br)CC2)s1` was 91%.
On to `COc1ccccc1NC(=O)CN1C(=O)CC(c2ccc(C)c(C)c2)=Nc2ccccc21`, for which the survival is 84%.
